The list is not random: actives were taken first. Their share in the collection is about 7.9%.
KB-3-1 cytotox: KB-3-1 parental cell cytotoxicity; KB-3-1 viability, CellTiter-Glo ATP luminescence, 72 h; Potency, µM (titrated, usually from 46.1 µM), actives largely listed as cytotoxic; actives 1.4% (n = 400,000); note: % is set by controls: 0 for no effect and ±100 for the full control effect; nearly all actives have a fitted effect of over 60% in size
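Multi-concentration cytotoxicity screen in KB-3-1 cells grown in DMEM lacking phenol red with 10% FBS. After 72 h at 37 °C with compound, ATP-dependent luminescence was recorded.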
HT1080 IDH1KD tx: kills HT-1080 cells with IDH1 knockdown; Potency, µM (highest dose often 46.1 µM), for the others: at the highest dose activity, negative = toxicity, hits mostly cytotoxic; HT-1080 IDH1 knockdown viability, ATP luminescence, 48 h; actives 2% (n = 360,000);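 note: 0% = DMSO wells and -100% = cell-free medium wells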
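In this qHTS, HT-1080 cells depleted of IDH1 are exposed for 48 h at 37 °C to compound titrations. Toxicity is scored from CellTiter-Glo luminescence, with DMSO as full viability and medium alone as none.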
MCF10A rerep: induces DNA re-replication in MCF 10a normal breast cells; MCF 10A DNA re-replication, Hoechst nuclear intensity, 48 h; Potency, µM (series often up to 46.1 µM), inactives show top-dose activity, positive = re-replication, usual class: activators; AID 624296; actives 2.9% (n = 350,000); note: % of control where 0% means no effect; nearly all actives have a fitted effect of over 50% in size
KB-V1 MDR tox: KB-V1 MDR subline cytotoxicity | KB-V1 MDR cells viability, CellTiter-Glo, 72 h | Potency, µM (titrated, usually from 46.1 µM), actives largely listed as cytotoxic | actives 3.4% (n = 400,000); note: % is set by controls: 0 for no effect and ±100 for the full control effect; nearly all actives have a fitted effect of over 60% in size
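Readout: CellTiter-Glo luminescence, 10 min after addition. Cells: KB-V1 MDR subline, 72 h at 37 degrees C with compound. Analysis: corrected, normalized data fitted to concentration-effect curves.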
HT1080-NT tox: kills 2HG-producing HT-1080-NT fibrosarcoma cells | HT-1080-NT fibrosarcoma viability, CellTiter-Glo ATP luminescence, 48 h | Potency, µM (highest dose often 46.1 µM), inactives show top-dose activity, negative = less viability, usual class: cytotoxic | actives 1.6% (n = 360,000) | AID 686970;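 note: NT is the 2HG producing partner of a matched IDH1 knockdown line; 0% = DMSO-treated cells and -100% = media-only wells without cells; nearly all actives have a fitted effect of over 55% in size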
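Viability of the 2HG-overproducing fibrosarcoma line after 48 hours of compound exposure at 37 degrees C was determined by luminescence with CellTiter-Glo, and concentration-effect curves were then fitted and categorized.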
SW480 rereplic: induces DNA re-replication in SW480 colon adenocarcinoma cells. SW480 DNA re-replication, Hoechst DNA content imaging, 48 h. Potency, µM (top dose mostly 46.1 µM), for inactives: top-dose re-replication activation, usual class: activators. actives 1.8% (n = 340,000). AID 624297; note: % of control where 0% means no effect; nearly all actives have a fitted effect of over 55% in size
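First, 250 cells per well were seeded. Next, compound or vehicle (23 nL) was pinned in, plates sat 48 hr at 37 C. Finally Hoechst was added for 40 min before fluorescence scanning.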
* marks the source's active call; other numbers are inactive results; i = inactive; ? = inconclusive; / = no result given; [ ] = remark or other dose. Calls come from the whole dose curve; as a rule, active = well fitted curve in the direction sought with a large enough effect; inconclusive = small, poorly fitted or top-dose-only effect, or another doubt; inactive = no such curve, though single readings can be large; an effect the other way counts as inactive or inconclusive. Potency is the fitted concentration of half-maximal effect.

SMILES | KB-3-1 cytotox | HT1080 IDH1KD tx | MCF10A rerep | KB-V1 MDR tox | HT1080-NT tox | SW480 rereplic
CCN(CC(=O)NCc1ccc(F)cc1)C(=O)/C=C/c1ccc(OC)c(S(=O)(=O)NC(C)C)c1 | 2.6µM* | ? | 1.8µM* | i | 4.1µM* | 8.2µM*
CCCCC1CCC(C(=O)N2CC(=O)Nc3ccc(F)cc3C2c2ccc(F)cc2)CC1 (centres undefined) | i | / | / | i | / | /
Cc1ccc(S(=O)(=O)N2CCN(c3ncnc4scc(-c5ccccc5)c34)CC2)cc1 | ? | 19% | ? | 7.3µM* | 10% | 3%
CCOC(=O)c1sc(NC(=O)CSc2n[nH]c(-c3ccncc3)n2)c(C#N)c1C | ? | ? | 24% | i | ? | -3%
CCC1=C[C@@H]2CN(C1)Cc1c([nH]c3ccccc13)[C@@](C(=O)OC)(c1cc3c(cc1OC)N(C)[C@H]1[C@@](O)(C(=O)OC)[C@H](OC(C)=O)[C@]4(CC)C=CCN5CC[C@]31[C@@H]54)C2 | 0.029µM* | / | / | ? | / | /
C=CCn1c(SCc2ccc(C(=O)Nc3nccs3)cc2)nnc1-c1ccc(C)c(Cl)c1 | ? | ? | 10µM* | 5.2µM* | -21% | ?
O=C(Nc1ccccc1Cl)c1cc(C2CCCCN2S(=O)(=O)c2ccc(F)cc2F)on1 (centres undefined) | ? | -28% | / | i | 1% | /
O=C(Nc1cccnc1)c1cc(-c2ccc(Br)cc2)nc2ccccc12 | i | ? | ? | i | ? | 17%
Cc1ccc(S(=O)(=O)c2cc3cc(C(=O)Nc4ccc(C)cc4C)ccc3oc2=O)cc1 | i | / | / | i | / | /
CC(/C=N/NC(=O)Cc1cccs1)=C\c1ccccc1 | i | 16% | ? | i | 22% | 21%
Nc1cccc(CCc2nc3cc4ccccc4cc3[nH]2)c1 | 5.2µM* | 10µM* | 7.3µM* | 5.8µM* | ? | 3.7µM*
CCN1CCN(Cc2c(O)ccc3c(=O)c(Oc4ccccc4C(C)C)c(C(F)(F)F)oc23)CC1 | i | / | / | i | / | /
O=C(NCc1cccs1)c1ccc2sc(COCCO)nc2c1 | i | 7% | / | i | 27% | /
c1ccc2nc(-c3ccc(N4CCOCC4)cc3)ccc2c1 | i | 5% | -182%[0.0737 µM] | i | 4% | -9%
CC(C)c1ccc(NS(=O)(=O)c2ccc3c(c2)NC(=O)CO3)cc1 | i | -1% | -1% | i | 7% | -12%
CC(OC(=O)Cc1n[nH]c(=O)c2ccccc12)C(=O)N(C)c1ccccc1 (centres undefined) | ? | ? | / | i | ? | /
CCC1NC(=O)c2cc3ccccc3cc2-n2c1nc1ccc(OC)cc1c2=O (centres undefined) | i | 0% | / | ? | -7% | /
Cc1ccc(NC(=O)c2ccc(CN3CCc4ccccc4C3)cc2)cc1 | i | ? | ? | 4.1µM* | ? | -2%
CC(COc1ccccc1)N1CCC(CO)(CCc2ccccc2)CC1 (centres undefined) | i | ? | ? | ? | 16µM* | 20%
N/C(=N\O)c1ccc([N+](=O)[O-])s1 | i | 1% | 0% | i | ? | -1%
CCN(CCNC(=O)C1CCCN(Cc2nc(-c3ccc(OC)cc3)oc2C)C1)c1ccccc1 (centres undefined) | ? | -30% | ? | ? | ? | ?
CN1CCN(C2=Cc3ccc(Cl)cc3Sc3ccc(F)cc32)CC1 | i | ? | ? | ? | ? | 4µM*
N=C1SCC(=O)N1c1ncc(Cc2ccccc2Cl)s1 | i | -2% | 18µM* | i | -22% | ?
Cc1cc(Br)cc(Cl)c1OCC(=O)NC(=O)NCc1ccccc1 | i | 0% | 18µM* | i | 6% | 7%
CCn1c(/C=C/c2ccccc2[N+](=O)[O-])nc2ccccc2c1=O | i | -6% | 15% | ? | -12% | 27%
Cc1onc(-c2c(F)cccc2Cl)c1C(=O)OCC(=O)Nc1cccc(S(=O)(=O)N(C)C)c1 | ? | -14% | 7% | 4.1µM* | -6% | -1%
Cc1nn(Cc2ccccc2Cl)c(C)c1NC(=O)c1noc2c1CCCCC2 | ? | 10µM* | ? | i | -7% | 6%
Oc1cccc(C2c3[nH]c4ccccc4c3CCN2Cc2ccc3c(c2)CCO3)c1 (centres undefined) | 21µM* | 23µM* | 16µM* | 18µM* | 21µM* | ?

Compound activity deposited in PubChem BioAssay by National Center for Advancing Translational Sciences (NCATS).
